# According to PubChem BioAssay (Tox21):
# Inconclusive results are not listed. The source made the active and inactive calls. The call rests on the fitted dose curve; in most records, active means well fitted cell-killing curve with a large enough effect in the repeat runs; inconclusive means weak or mixed curves, or effect the other way; inactive means flat fitted curve, though single readings scatter.
# Assay: qHTS assay to identify small molecule antagonists of the androgen receptor (AR) signaling pathway using the MDA cell line - cell viability counter screen (AID 743041; further: nearly all actives have a fitted effect of over 45% in size)
# Conditions: MDA-kb2 viability, CellTiter-Fluor, 16 h, cells co-treated with R1881 androgen agonist; series mostly up to 70.3 µM; viability change, negative = cytotoxic: at the top concentration
# Text: National Center for Advancing Translational Sciences [NCATS]
# NIH Chemical Genomics Center [NCGC]
# U.S. Environmental Protection Agency [EPA]
# National Institutes of Environmental Health Sciences [NIEHS]
# National Toxicology Program [NTP]
# U.S. Food and Drug Administration [FDA]
# Androgen receptor (AR), a nuclear hormone receptor, plays a critical role in AR-dependent prostate cancer and other androgen related diseases. Endocrine disrupting chemicals (EDCs) and their interactions with steroid hormone receptors like AR may cause disruption of normal endocrine function as well as interfere with metabolic homeostasis, reproduction, developmental and behavioral functions. To identify the compounds that inhibit AR signaling, MDA-kb2 AR-luc cell line (from ATCC, deposited by Wilson et al.) was used to screen the Tox21 10K compound library. MDA-kb2 AR-luc cell line is human breast carcinoma cell line that was stably transfected with a luciferase reporter gene under control of the MMTV promoter containing response elements for both androgen receptor (AR) and glucocorticoid receptor (GR). The cytotoxicity of the Tox21 compound library against the MDA-kb2 AR-luc cell line was tested in parallel by measuring the cell viability using CellTiter-Fluor assay (Promega, Madison, WI) in the same wells.
# Tox21 Assay Protocol Summary:
# MDA-kb2 AR-luc cells were dispensed at 3,000 cells/4 uL/well of culture medium into white wall/solid-bottom 1536-well plates using a Multidrop Combi (ThermoFisher Scientific, Waltham, MA) dispenser. After the assay plates were incubated at a 37C and 0% CO2 for 5 hr, 23 nL of compounds dissolved in DMSO, positive controls or DMSO only was transferred to the assay plate by a Pintool station (Kalypsys, San Diego, CA), followed by addition of 1 uL of agonist (R1881) in culture medium using a Bioraptr Flying Reagent Dispenser (FRD) workstation (Beckman Coulter, Indianapolis, IN, USA). The plates were incubated at a 37C and 0% CO2 for 16 h. After 15.5 h incubation, 1uL of CellTiter-Fluor reagent (Promega) was added using a Bioraptr FRD to each plate for measuring cytotoxicity. The fluorescence intensity was quantified on a ViewLux plate reader (PerkinElmer, Shelton, CT) following 30 min incubation at 37C and 0% CO2.
# On the % scale 0 is the no-effect control and ±100 the full control effect.
SMILES,outcome,"viability change, negative = cytotoxic"
C=CC(=O)OCC(CC)CCCC (stereo not given),inactive,
O=C(O)C(Br)Br,inactive,
O=C/C=C/c1ccccc1,inactive,
Nc1ccc([As](=O)(O)O)cc1,inactive,
COc1cc(-c2ccc(N)c(OC)c2)ccc1N,inactive,
Cc1cccc(C)c1NC(=O)CN1CCCC1=O,inactive,
Cc1ccc(N=C=O)cc1N=C=O,inactive,
ClCCOCCCl,inactive,
[N-]=[N+]=CC(=O)OC[C@H](N)C(=O)O,inactive,
COP(=S)(OC)SCN1C(=O)c2ccccc2C1=O,inactive,
OCC(O)CCl (stereo not given),inactive,
CSc1nnc(C(C)(C)C)c(=O)n1N,inactive,
Nc1ccc(N)cc1,,-5.22% (inactive)
N#Cc1cccc(C#N)c1,inactive,
O=C(O)CCCc1ccc(N(CCCl)CCCl)cc1,inactive,
O=C(O)Cc1ccccc1,,-3.84% (inactive)
CN(C)NC(=O)CCC(=O)O,,0% [at 95 µM] (inactive)
Clc1cnc(Oc2ccc(Oc3ncc(Cl)cc3Cl)cc2)c(Cl)c1,inactive,
OCCCCO,inactive,
C=CC#N,inactive,

SMILES,outcome,"viability change, negative = cytotoxic"
CCOc1ccc(N)cc1,inactive,
C[C@H]1C(=O)O[C@@H]2CCN3CC=C(COC(=O)[C@](C)(O)[C@]1(C)O)[C@H]23,inactive,
CC(=O)/C=C/c1ccccc1,,-2.31% (inactive)
ClC(Cl)c1ccccc1,inactive,
Cc1ccc(O)c(C)c1,inactive,
OC[C@@H](O)[C@H]1O[C@@H]2O[C@H](C(Cl)(Cl)Cl)O[C@@H]2[C@H]1O,inactive,
Cc1cc(Cl)ccc1OC(C)C(=O)O (stereo not given),,-0.839% (inactive)
O=P1(NCCCl)OCCCN1CCCl (stereo not given),inactive,
CNCC(O)c1ccc(O)cc1 (stereo not given),inactive,
CCOP(=S)(OCC)Oc1ccc([N+](=O)[O-])cc1,inactive,
COP(=S)(OC)Oc1ccc(SC)c(C)c1,inactive,
OCc1ccco1,inactive,
CC(C)c1cccc(C(C)C)c1O,inactive,
Sc1ccccc1,inactive,
O=S(=O)(O)OOS(=O)(=O)O,inactive,
CNC(=O)O/N=C/C(C)(C)S(C)=O (stereo not given),inactive,
Cc1ccccc1N,inactive,
CNC(=O)Oc1cccc2ccccc12,inactive,
CNC(=O)O/N=C/C(C)(C)SC,,2.64% [at 95 µM] (inactive)
Cl[C@H]1OCCO[C@@H]1Cl,inactive,
